In PubChem BioAssay (NCATS):
Inconclusive results are not listed. Active and inactive are the calls of the source. The call rests on the fitted dose curve; in most records, active means well fitted curve in the direction sought with a large enough effect; inconclusive means small, poorly fitted or top-dose-only effect, or another doubt; inactive means no such curve, though single readings can be large; an effect the other way counts as inactive or inconclusive.

Legend:
[1] = Cellular Toxicity (caspase-3) Mesangial (AID 660); settings: mesangial cells, normalized: DMSO 0%, 100 µM tamoxifen 100%; at 91.7 µM (top of the series);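 further: combined caspase 3 and 7 activity read by Caspase-Glo luminescence; cells exposed to compound for 16 h before the caspase read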
Method in brief: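 Seed cells derived from normal human renal glomeruli, incubate 5 h, add compounds across concentrations and incubate 16 h at 37 °C. Caspase 3/7 activation is then quantified by luciferase light, with AC50 derived by Hill modeling.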

[2] = Cellular Toxicity (caspase-3) SK-N-SH (AID 661);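 further: 0% = DMSO basal and 100% = 10 µM staurosporine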
Method in brief: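 Cells were seeded and incubated 5 hr at 37 °C, dosed with compound over a concentration range for 16 hr, then given Caspase-Glo 3/7 reagent for 1 hr at room temperature before luminescence reading.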

[3] = Cellular Toxicity (caspase-3) H-4-II-E (AID 663); settings: H-4-II-E rat hepatoma, scaled: DMSO 0%, 100 µM tamoxifen 100%; at 92.2 µM (top of the series);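 further: cells exposed to compound for 16 hr before readout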
Method in brief: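 Caspase 3/7 activation measured in H-4-II-E cells in complete culture medium after 16 hr treatment at 37 °C, using luciferase-coupled substrate readout; AC50 values come from Hill-equation fits of normalized concentration-response data.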

[4] = Cellular Toxicity (caspase-3) Hek293 (AID 664); settings: HEK293 caspase-3 activation, DMSO = 0%, 100 µM tamoxifen = 100%; at 92.2 µM (top of the series);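 further: cells exposed to compound for 16 h at 37 °C before readout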
Method in brief: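 qHTS, HEK293 (human embryonic kidney), 16 h cpd exposure in complete medium. Caspase-3/7 activation = luminescence increase; normalized to DMSO/100 uM tamoxifen; Hill-fit AC50.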

[5] = Cellular Toxicity (caspase-3) N2a (AID 665);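 further: compound exposure lasted 16 h at 37 °C before readout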
Method in brief: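 Caspase-3/7 activation, measured as increased luminescence from aminoluciferin release, is quantified in mouse N2a cells exposed to compounds for 16 h. Values are normalized to DMSO and 10 uM staurosporine, with AC50 derived by Hill modelling.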

[6] = Cellular Toxicity (caspase-3) NIH 3T3 (AID 666);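 further: caspase signal read after 16 h compound exposure; 0% = DMSO basal and 100% = 100 µM tamoxifen stimulation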
Method in brief: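 Cells were plated at 1000 per well and incubated 5 hr at 37°C, then compound was added for 16 hr. Caspase-Glo 3/7 reagent followed for 20 min at room temperature before luminescence was read.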

[7] = Cellular Toxicity (caspase-3) Renal Proximal Tubule (AID 667); settings: Potency: caspase-3 activation;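 further: cells exposed to compound for 16 hours at 37 °C before detection; 0% = DMSO basal and 100% = 10 µM staurosporine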
Method in brief: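 AC50 derived by standard Hill fit of concentration-response data, normalized between DMSO basal and 10 uM staurosporine as 100% stimulation. Cells: primary rat kidney proximal tubule, 16 h treatment at 37 °C.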

[8] = molecular target: Cytochrome P450 3A4 (Homo sapiens) (UniProt P08684); test: qHTS Assay for Inhibitors and Substrates of Cytochrome P450 3A4 (AID 884); further: on the % scale 0 is the no-effect control and ±100 the full control effect; nearly all actives have a fitted effect of over 50% in size
Cytochrome P450 3A4 (Homo sapiens), sequence (P08684 whole entry, looked up): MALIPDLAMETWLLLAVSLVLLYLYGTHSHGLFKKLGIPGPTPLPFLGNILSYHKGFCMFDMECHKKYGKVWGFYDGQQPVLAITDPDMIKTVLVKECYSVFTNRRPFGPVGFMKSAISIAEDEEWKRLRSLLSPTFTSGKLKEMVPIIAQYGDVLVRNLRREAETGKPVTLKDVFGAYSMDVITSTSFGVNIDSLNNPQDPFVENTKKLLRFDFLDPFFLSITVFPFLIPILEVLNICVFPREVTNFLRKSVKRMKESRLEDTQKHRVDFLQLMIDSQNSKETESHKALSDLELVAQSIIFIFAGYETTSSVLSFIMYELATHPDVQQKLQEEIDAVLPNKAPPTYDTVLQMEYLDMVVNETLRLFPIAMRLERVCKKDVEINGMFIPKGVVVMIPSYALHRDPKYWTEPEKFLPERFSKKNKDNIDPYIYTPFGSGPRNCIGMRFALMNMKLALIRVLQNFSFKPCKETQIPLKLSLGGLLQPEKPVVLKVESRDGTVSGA
Method in brief: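 Luminescent readout of luciferin produced by CYP3A4 (20 nM) dealkylation of Luciferin-PPXE, 25 uM (its KM). NADPH-driven reaction ran 60 min at RT after 10 min compound preincubation; data scaled to 57 uM ketoconazole as 100% inhibition.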

[9] = Cell Viability - LYMP2-001 (AID 921);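 further: cells exposed to compound for 24 h at 37 °C; 0% = DMSO only and full inhibition = tetraoctylammonium bromide control wells; nearly all actives have a fitted effect of over 70% in size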
Method in brief: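 Steps: seed 2500 lymphoblastoid cells/well; 5 hr, 37 C; add compound; 24 hr, 37 C; CellTiter-Glo reagent, 30 min room temperature; read luminescence. Concentration-response modeled by Hill equation for AC50.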

[10] = MultiTox-Fluor Cytotoxicity Assay - LYMP1-001 - Live Cells (AID 947);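 further: 0% = DMSO only and full inhibition = tetraoctylammonium bromide control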
[11] = Cell Viability - LYMP1-002 - Assay at 16 hr (AID 948);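 further: 0% = DMSO alone and full effect = 92 µM tetraoctylammonium bromide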
Method in brief: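 Seed 2500 LYMP1-002 cells per well in complete medium and hold 5 hr at 37 C. Add compound across a concentration series and incubate 16 hr at 37 C. Add CellTiter-Glo, wait 30 min at room temperature, read luminescence.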

[12] = MultiTox-Fluor Cytotoxicity Assay - LYMP1-002 - Live Cells (AID 955); further: on the % scale 0 is the no-effect control and ±100 the full control effect
Method in brief: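 Cells were seeded at 2500 per well and incubated 5 hr. Compounds were then added for 16 hr at 37 C, followed by MultiTox-Fluor reagent for 60 min at room temperature and fluorescence reading of viable-cell protease signal.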

[13] = MultiTox-Fluor Cytotoxicity Assay - LYMP1-002 - Dead Cells (AID 960); further: nearly all actives have a fitted effect of over 60% in size
Method in brief: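 Cells were plated, rested 5 hr, then treated with compound dilution series for 16 hr at 37 C. After adding substrate reagent and 60 min at room temperature, dead-cell protease fluorescence gave concentration-response curves fitted by the Hill equation.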

[14] = MultiTox-Fluor Cytotoxicity Assay - LYMP1-003 - Dead Cells (AID 961); further: nearly all actives have a fitted effect of over 70% in size
Method in brief: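 LYMP1-003 lymphoblastoid, 2500 cells/well, 5 hr settle then 16 hr cpd at 37 C; MultiTox-Fluor reagent 60 min RT; Ex/Em 485/520 dead-cell signal; norm. DMSO = 0%, 15 uM tetraoctylammonium bromide = 100%; Hill AC50.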

[15] = MultiTox-Fluor Cytotoxicity Assay - LYMP1-003 - Live Cells (AID 962);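 further: cells exposed to compound for 16 hours at 37 °C; 0% = DMSO only and full loss = 92 µM tetraoctylammonium bromide; cytotoxic hits lower the live-cell protease signal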
Method in brief: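 Acute cytotoxicity is scored as a drop in live-cell protease activity in human lymphoblastoid LYMP1-003 cells after 16 hr compound exposure at 37 C. AC50 values come from Hill-equation modelling of concentration-response data.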

[16] = Cell Viability - LYMP1-003 - Assay at 40 hr (AID 964); further: on the % scale 0 is the no-effect control and ±100 the full control effect; nearly all actives have a fitted effect of over 60% in size
Method in brief: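 Luminescent ATP signal (CellTiter-Glo) served as the viability read-out after 40 hr compound treatment of human lymphoblastoid LYMP1-003 cells at 37 C. Decreases in ATP were fitted with the Hill equation to give AC50.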

[17] = Cell Viability - LYMP2-003 (AID 965);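 further: cells exposed to compounds for 24 h before reading; 0% = DMSO only and full effect = 92 µM tetraoctylammonium bromide; nearly all actives have a fitted effect of over 50% in size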
Method in brief: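 Seed 2500 lymphoblastoid cells/well; incubate 5 hr, 37 C; add compounds; incubate 24 hr, 37 C; add CellTiter-Glo, 30 min RT; read luminescence. AC50 from Hill fit.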

[18] = MultiTox-Fluor Cytotoxicity Assay - LYMP1-001 - Dead Cells (AID 946)
Method in brief: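 Seed 2500 LYMP1-001 cells/well, incubate 5 hr at 37 C; add compound, 16 hr at 37 C; add MultiTox-Fluor reagent, 60 min RT; read dead-cell fluorescence Ex/Em=485/520. Normalize to DMSO and 15 uM tetraoctylammonium bromide.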

[19] = Cell Viability - LYMP1-003 - Assay at 24 hr (AID 963);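 further: plate controls were DMSO only for no effect and tetraoctylammonium bromide positive control for full effect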
Method in brief: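 Cytotoxicity is scored as a concentration-dependent fall in ATP-linked luciferase signal in human lymphoblastoid LYMP1-003 cells treated 24 hr at 37 C in complete culture medium.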

COC(=O)CC#N
inactive: caspase-3 activation [1] 0.486% | outcome [2] | caspase-3 activation [3] 1.64% | caspase-3 activation [4] 0.82% | outcome [5] | outcome [6] | Potency [7] | Potency [8] | Potency [9] | outcome [10] | outcome [11] | outcome [12] | outcome [13] | Potency [14] | Potency [15] | Potency [16] | Potency [17]

Cc1ccc(C)c(N)c1
inactive: caspase-3 activation [1] 1.89% | outcome [2] | caspase-3 activation [3] 3.4% | caspase-3 activation [4] 3.4% | outcome [5] | outcome [6] | Potency [7] | Potency [8] | Potency [9] | outcome [18] | outcome [13] | Potency [14] | Potency [15] | Potency [19] | Potency [16] | Potency [17]

CC(C)N(C)C
inactive: caspase-3 activation [1] 0.455% | outcome [2] | caspase-3 activation [3] 0.576% | caspase-3 activation [4] 1.04% | outcome [5] | outcome [6] | Potency [7] | Potency [8] | Potency [9] | outcome [10] | outcome [11] | outcome [12] | outcome [13] | Potency [14] | Potency [15] | Potency [19] | Potency [16] | Potency [17]

FB(F)F
inactive: caspase-3 activation [1] 3.07% | outcome [2] | caspase-3 activation [3] 0.388% | caspase-3 activation [4] 2.37% | outcome [5] | outcome [6] | Potency [7] | Potency [8] | Potency [9] | outcome [18] | outcome [12] | outcome [13] | Potency [14] | Potency [15] | Potency [19] | Potency [16] | Potency [17]

O=C(O)c1ccc(C(=O)O)cc1
inactive: caspase-3 activation [1] -1.02% | outcome [2] | caspase-3 activation [3] 0.895% | caspase-3 activation [4] -1.8% | outcome [5] | outcome [6] | Potency [7] | Potency [8] | Potency [9] | outcome [10] | outcome [11] | outcome [12] | outcome [13] | Potency [14] | Potency [15] | Potency [19] | Potency [16] | Potency [17]

C=C(C)C1CC=C(C)C(OC(C)=O)C1 (stereo not given)
inactive: caspase-3 activation [1] -0.114% | outcome [2] | caspase-3 activation [3] 2.65% | caspase-3 activation [4] 1.35% | outcome [5] | outcome [6] | Potency [7] | Potency [8] | Potency [9] | outcome [18] | outcome [12] | outcome [13] | Potency [15] | Potency [16] | Potency [17]

CCCOCC(C)O (stereo not given)
inactive: caspase-3 activation [1] 0.289% | outcome [2] | caspase-3 activation [3] -0.784% | caspase-3 activation [4] -1.05% | outcome [5] | outcome [6] | Potency [7] | Potency [8] | Potency [9] | outcome [10] | outcome [11] | outcome [12] | outcome [13] | Potency [14] | Potency [15] | Potency [19] | Potency [16] | Potency [17]

Cc1cccc2sc(N)nc12
inactive: caspase-3 activation [1] -0.691% | outcome [2] | caspase-3 activation [3] -0.522% | caspase-3 activation [4] 1.8% | outcome [5] | outcome [6] | Potency [7] | Potency [8] | Potency [9] | outcome [10] | outcome [11] | outcome [12] | outcome [13] | Potency [15] | Potency [19] | Potency [17]

O=C(O)c1c(Cl)cccc1Cl
inactive: caspase-3 activation [1] 0.0651% | outcome [2] | caspase-3 activation [3] -0.197% | caspase-3 activation [4] 0.49% | outcome [5] | outcome [6] | Potency [7] | Potency [8] | Potency [9] | outcome [10] | outcome [11] | outcome [12] | outcome [13] | Potency [14] | Potency [15] | Potency [19] | Potency [16] | Potency [17]

Clc1ccccn1
inactive: caspase-3 activation [1] 0.0313% | outcome [2] | caspase-3 activation [3] -0.264% | caspase-3 activation [4] 0.154% | outcome [5] | outcome [6] | Potency [7] | Potency [8] | Potency [9] | outcome [10] | outcome [11] | outcome [12] | outcome [13] | Potency [14] | Potency [15] | Potency [19] | Potency [16] | Potency [17]

O=C1CCCCC1
inactive: caspase-3 activation [1] 1.1% | outcome [2] | caspase-3 activation [3] 0.476% | caspase-3 activation [4] 0.988% | outcome [5] | outcome [6] | Potency [7] | Potency [8] | Potency [9] | outcome [10] | outcome [11] | outcome [12] | outcome [13] | Potency [14] | Potency [19] | Potency [16] | Potency [17]

CCCCCCCN
inactive: caspase-3 activation [1] 1.08% | outcome [2] | caspase-3 activation [3] 2.21% | caspase-3 activation [4] -0.824% | outcome [5] | outcome [6] | Potency [7] | Potency [8] | Potency [9] | outcome [10] | outcome [11] | outcome [12] | outcome [13] | Potency [15] | Potency [19] | Potency [16] | Potency [17]

Cc1ccccc1C(=O)O
inactive: caspase-3 activation [1] -0.934% | outcome [2] | caspase-3 activation [3] -0.229% | caspase-3 activation [4] -3.25% | outcome [5] | outcome [6] | Potency [7] | Potency [8] | Potency [9] | outcome [18] | outcome [11] | outcome [13] | Potency [15] | Potency [19] | Potency [16] | Potency [17]

CC(=O)OCc1ccco1
inactive: caspase-3 activation [1] -0.525% | outcome [2] | caspase-3 activation [3] -0.245% | caspase-3 activation [4] -4.85% | outcome [5] | outcome [6] | Potency [7] | Potency [8] | Potency [9] | outcome [18] | outcome [11] | outcome [12] | outcome [13] | Potency [14] | Potency [19] | Potency [17]

O=Cc1cccc(Br)c1
inactive: caspase-3 activation [1] 1.82% | outcome [2] | caspase-3 activation [3] 2.2% | caspase-3 activation [4] 4.91% | outcome [5] | outcome [6] | Potency [7] | Potency [8] | Potency [9] | outcome [10] | outcome [11] | outcome [12] | outcome [13] | Potency [14] | Potency [15] | Potency [19] | Potency [16] | Potency [17]
